In the library only some 3.8% were active in any assay of this set; here they are far more common.
tim23-1 inh: growth inhibitors of tim23-1 mutant yeast, primary screen, luminescence, uHTS. S. cerevisiae tim23-1 growth, BacTiter-Glo luminescence, 24 h. inhibition, % at 20 µM. 330,000 compounds, 1.3% hits. AID 463212, 2010;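 active means growth inhibition of the mutant yeast at or above 50%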;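 further: temperature-sensitive mutant grown at 25 °C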
B2AR ag: beta2AR agonists driving receptor internalization, primary screen, cell-based, FAP fluorogen, flow cytometry; Beta-2 adrenergic receptor (Homo sapiens), P07550; 340,000 compounds, 0.43% hits; response, % (concentration not given with the values); Am2.2-beta2AR cells;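 active means response above a set limit, near 3 SD of response in nonfluorescent compounds, cut at about 42% in these data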
Target sequence (P07550 whole entry, looked up): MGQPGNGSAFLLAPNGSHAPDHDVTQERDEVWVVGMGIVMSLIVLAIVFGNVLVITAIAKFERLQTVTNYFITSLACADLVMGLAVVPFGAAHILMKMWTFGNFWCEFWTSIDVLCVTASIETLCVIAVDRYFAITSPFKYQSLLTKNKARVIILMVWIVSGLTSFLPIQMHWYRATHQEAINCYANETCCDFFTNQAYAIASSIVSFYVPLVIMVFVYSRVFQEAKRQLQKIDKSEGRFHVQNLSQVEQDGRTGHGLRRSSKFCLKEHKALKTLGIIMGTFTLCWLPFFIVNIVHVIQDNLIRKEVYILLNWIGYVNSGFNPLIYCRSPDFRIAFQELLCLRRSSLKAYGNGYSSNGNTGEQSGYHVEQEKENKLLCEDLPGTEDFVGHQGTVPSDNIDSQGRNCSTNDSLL
tim10-1 inh: growth inhibitors of tim10-1 mutant yeast, primary screen, luminescence, uHTS. S. cerevisiae tim10-1 ts strain growth, BacTiter-Glo, 24 h. inhibition, % at 20 µM. 330,000 compounds, 2.2% hits. AID 463190, 2010;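 active means inhibition of at least 40%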;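 further: mutant grown at 25 °C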
TIM10 inh: growth inhibitors of isogenic TIM10 control yeast, primary screen, counter-screen for tim10-1 yeast inhibitor project, luminescence, uHTS | S. cerevisiae TIM10 strain growth, BacTiter-Glo luminescence, 24 h | inhibition, % at 10 µM | 330,000 compounds, 1.4% hits;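 active means inhibition of 40% or more at the single tested concentration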;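 further: wild-type TIM10 isogenic control strain grown at permissive 25 °C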
PfHsp90 set2: growth inhibition of PfHsp90-expressing yeast, primary screen, antimalarial PfHsp90 inhibitor project, S. cerevisiae, BacTiter-Glo luminescence, single point, set 2 | BacTiter-Glo ATP, 48 h; yeast lacking PDR1 and PDR3 efflux regulators | inhibition, % at 9.4 µM | 310,000 compounds, 0.32% hits | AID 504621, 2011;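 active means every replicate shows inhibition above about 80%, whatever the replicate mean, limit read from the data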
tim10-1 conf: growth inhibitors of tim10-1 mutant yeast, confirmation, single concentration, luminescence, S. cerevisiae; shares compounds with tim10-1 inh; S. cerevisiae tim10-1 ts strain growth, BacTiter-Glo, 24 h; inhibition, % at 20 µM; 7,400 compounds, 56% hits; AID 463213, 2010;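 active means inhibition of yeast growth at or above a set limit in either of two repeat tests at 20 µM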;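 further: tim10-1 mutant grown at permissive 25 °C to find synthetic lethal compounds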
tim10 confirm: growth inhibitors of wild-type TIM10 yeast, confirmation, counter-screen for tim10-1 synthetic lethality project, single concentration, luminescence, S. cerevisiae; shares compounds with TIM10 inh; S. cerevisiae tim10 strain growth, BacTiter-Glo luminescence, 24 h; inhibition, % at 10 µM; 4,600 compounds, 63% hits;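 active means inhibition of yeast growth at or above a set limit in either of two replicates at 10 µM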; further: this counterscreen used the strain with wild-type TIM10
tim23-1 confirm: tim23-1 mutant yeast growth inhibitors, confirmation, luminescence, single concentration; shares compounds with tim23-1 inh; S. cerevisiae tim23-1 growth, BacTiter-Glo luminescence, 24 h; inhibition, % at 20 µM; 4,400 compounds, 83% hits;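 active means inhibition above about 39% in either of two replicate wells at 20 µM, limit read from the data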;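 further: temperature-sensitive tim23-1 mutant grown at 25 °C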
Numbers stand for hits; i = inactive; nt = not tested or not shown.

SMILES	tim23-1 inh	B2AR ag	tim10-1 inh	TIM10 inh	PfHsp90 set2	tim10-1 conf	tim10 confirm	tim23-1 confirm
CC(=O)Oc1ccc2occ(-c3ccccc3)c2c1	i	i	i	i	i	nt	nt	nt
O=C1/C(=C/c2ccncc2)SC(=S)N1N1CCOCC1	68.9	i	55.8	57.6	i	50.0	55.1	47.8
Cc1ccc(-c2nc(N/N=C/c3cccnc3)c3ccccc3n2)cc1	84.3	i	75.8	66.2	i	73.9	59.0	85.2
O=C(NCCOc1ccccc1)C1Nc2ccc(C(F)(F)F)cc2C2c3ccccc3CC12 (stereo unspecified)	i	i	i	i	i	nt	nt	nt
O=C(Nc1ccc2c(c1)OCCO2)c1ccc(Br)s1	nt	i	nt	nt	i	nt	nt	nt
Nc1ccc2c(c1)C(=NO)c1cc([N+](=O)[O-])ccc1-2	nt	i	nt	nt	i	nt	nt	nt
Nc1cccc2c1C(=O)N(C(=O)/C=C/c1ccc(F)cc1)C2=O	74.2	87.0	58.8	49.3	i	60.8	47.0	86.1
CC(=O)c1cccc([N+](=O)[O-])c1	i	i	i	i	i	nt	nt	nt
O=C(Nc1ncc([N+](=O)[O-])s1)c1ccco1	53.4	i	40.2	46.2	i	39.9	i	47.5
CCN1/C(=C/C=C/c2sc3ccccc3[n+]2CC)Sc2ccccc21	85	i	77	83	i	77	76	85
C[C@@H]1CN([C@H](C)CO)C(=O)Cc2cc(NC(=O)Nc3ccccc3)ccc2O[C@@H]1CN(C)C(=O)Nc1ccc2c(c1)OCO2	i	i	i	i	i	nt	nt	nt
CCOC(=O)C1CCN(C(=O)COC(=O)c2cccc(NS(=O)(=O)c3ccccc3)c2)CC1	nt	i	nt	nt	i	nt	nt	nt
CCOC(=O)c1c(N)sc(C(O)(C(F)(F)F)C(F)(F)F)c1-c1ccc(Cl)cc1	i	i	i	i	i	nt	nt	nt
CCOC(=O)CSC1=NC(=O)/C(=C/c2ccc(Br)cc2)S1	60.7	i	48.5	60.8	i	62.1	52.1	69.7
Nc1ncnc2c1C1(CCCCC1)Cc1ccccc1-2	50.0	i	42.1	i	i	i	nt	i
O=C(NCc1ccccc1Cl)c1nnc(CS(=O)(=O)c2ccccc2)o1	i	i	i	i	i	nt	nt	nt
O=C(/C=C/c1ccccc1[N+](=O)[O-])c1ccccc1Br	80	57	63	64	104	73	70	79
O=C(/C=C/c1ccc2c(c1)OCCCO2)c1ccccc1O	50.5	i	53.2	60.3	i	46.4	i	i
CCS(=O)(=O)n1nc(-c2ccc(Cl)cc2)nc1SCc1ccccc1	62	nt	40	i	nt	i	nt	57
O=C1c2cccc(O)c2C(=O)c2c(O)cc(CO)cc21	71	nt	54	i	nt	39	nt	84
CCOC(=O)C1=C(Cc2ccc(F)cc2)C(=O)c2ccccc2C1=O	66	i	57	64	i	68	57	71
COc1cc(/C=C(\C#N)C(=O)NCC2CCCO2)ccc1OC(=O)c1ccco1 (stereo unspecified)	64.3	i	40.0	i	nt	34.3	nt	53.0
COc1ccc(S(=O)(=O)N2CCCCCC2)cc1C(=O)Nc1ccc(C(=O)N(C)C)cc1	i	i	i	i	nt	nt	nt	nt
COc1ccccc1C(=O)Nc1cccc2cccnc12	72	i	48	i	i	42	nt	72
O=c1ccc2cc3c(-c4ccccc4)coc3cc2o1	64	i	60	46	i	61	58	66
SMILES	tim23-1 inh	B2AR ag	tim10-1 inh	TIM10 inh	PfHsp90 set2	tim10-1 conf	tim10 confirm	tim23-1 confirm
O=C(CNc1cc(S(=O)(=O)N2CCOCC2)ccc1N1CCCC1)Nc1ccc(Cl)cc1	nt	i	nt	nt	nt	nt	nt	nt
CC1=NN(c2ccccc2)C(=O)C1C(=O)C(=O)Nc1ccc(F)cc1 (stereo unspecified)	i	i	i	i	i	nt	nt	nt
CCCCN1C(=O)C(=Nc2cccc3cnccc23)c2ccccc21	71	i	45	42	i	46	35	67
C=CC[C@@H]1C=C(C)C[C@H](C)C[C@H](OC)[C@H]2O[C@@](O)(C(=O)C(=O)N3CCCC[C@H]3C(=O)O[C@H](/C(C)=C/[C@@H]3CC[C@@H](O)[C@H](OC)C3)[C@H](C)[C@@H](O)CC1=O)[C@H](C)C[C@@H]2OC	68.3	nt	77.4	73.4	nt	78.8	74.2	68.5
CS(=O)(=O)c1ccc2nc(NC(=O)c3cc4ccccc4o3)sc2c1	i	i	i	i	i	nt	nt	nt
CC1=NN(c2ccccc2)C(=O)/C1=C/c1ccc(-c2ccc(C)c(C(=O)O)c2)o1	66	i	48	i	i	35	nt	59
COc1ccc(Nc2nc(NN)nc(Nc3ccc(OC)cc3)n2)cc1	i	i	i	i	i	nt	nt	nt
Cc1noc2ncnc(Sc3ccc(Br)cc3)c12	65.3	i	53.7	i	i	73.9	nt	68.2
N#Cc1cc(N)ccc1Sc1ccc(Cl)cc1	69.0	i	55.5	i	i	31.2	nt	47.9
CC12CCC(C/C1=N/OC(=O)c1cccc([N+](=O)[O-])c1)C2(C)C (stereo unspecified)	69.8	i	42.1	61.8	i	66.4	72.0	74.8
COc1ccc(C=NNc2nc3ccccc3s2)cc1	nt	i	nt	nt	i	nt	nt	nt
CC(C)CCOC(=O)C[N+](C)(C)CCOC1CC2CCC1(C)C2(C)C (stereo unspecified)	i	i	i	i	i	nt	nt	nt
Cc1cc(NC(=O)CSCC(=O)N2CCN(c3ccccc3)CC2)no1	i	i	i	i	i	nt	nt	nt
COc1cc(/C=C/C(=O)c2ccccc2O)cc(OC)c1OC	62.1	i	53.5	i	i	43.0	nt	55.1
C[C@@H]1C(=O)O[C@H]2[C@H](O)[C@@]34[C@H]5C[C@@H](C(C)(C)C)[C@]36[C@@H](OC(=O)[C@@H]6O)O[C@@]4(C(=O)O5)[C@@]12O	i	i	i	i	i	nt	nt	nt
COc1cccc(CN(c2ccccc2C(=O)O)S(=O)(=O)c2ccc(C)cc2)c1	nt	i	nt	nt	i	nt	nt	nt
Cc1ccc2cc(CN(c3ccccc3)S(=O)(=O)c3ccccc3)c(=O)[nH]c2c1	i	i	i	i	i	nt	nt	nt
O=C(N/N=C/c1ccc([N+](=O)[O-])o1)c1ccc2c(c1)OCO2	78.7	i	63.9	63.7	i	59.5	51.8	i
Cc1ccc(S(=O)(=O)N(C)C)cc1NC(=O)COC(=O)CNC(=O)c1cccs1	i	i	i	i	nt	nt	nt	nt
COc1ccccc1CNCCS(=O)(=O)NCc1ccccc1	nt	i	nt	nt	i	nt	nt	nt
Oc1c(C2=NCCNC(C(F)(F)F)=C2)ccc2ccccc12	59	i	48	44	i	i	43	71
Cc1cc(=O)oc2cc(OCC(=O)Nc3c(C)n(C)n(-c4ccccc4)c3=O)c(Cl)cc12	i	i	i	i	i	nt	nt	nt
CCN(CC(=O)NCc1cccs1)C(=O)C(c1ccccc1)c1ccccc1	i	i	i	i	i	nt	nt	nt
